# Source: PubChem (several laboratories)
# NTR1 agonist = agonists of human NTR1, primary screen, imaging, U2OS cells, beta-arrestin-GFP, high content | activation, % at 20 µM | NTR1-U2OS beta-arrestin-GFP spot imaging, agonist mode | 330,000 compounds, 0.17% hits | Neurotensin receptor type 1 (Homo sapiens), P30989;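 active = activation at or above 40% of the spot to cytoplasm intensity ratio, with at least 20 cells analyzed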;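 also: 0% = DMSO without peptide and 100% = 100 nM NTR1 peptide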
# Target sequence (P30989 whole entry, looked up): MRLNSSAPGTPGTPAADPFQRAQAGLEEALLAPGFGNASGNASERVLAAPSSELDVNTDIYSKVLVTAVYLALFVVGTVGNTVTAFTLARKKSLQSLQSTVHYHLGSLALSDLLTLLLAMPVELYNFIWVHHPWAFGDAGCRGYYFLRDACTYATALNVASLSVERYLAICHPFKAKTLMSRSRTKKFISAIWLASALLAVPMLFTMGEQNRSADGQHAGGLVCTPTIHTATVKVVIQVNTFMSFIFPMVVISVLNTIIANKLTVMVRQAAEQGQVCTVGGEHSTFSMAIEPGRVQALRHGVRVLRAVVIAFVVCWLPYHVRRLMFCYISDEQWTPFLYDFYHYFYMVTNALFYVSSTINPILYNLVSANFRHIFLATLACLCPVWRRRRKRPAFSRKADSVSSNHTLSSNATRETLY
# V-ATPase pH = regulators of yeast V-ATPase proton pumping, primary screen, pHLuorin cytosolic pH fluorescence; AID 504577, 2011; response, % at 10 µM; 350,000 compounds, 0.37% hits; S. cerevisiae; in the data active = response mostly above about 7.3%, no sharp cut-off; inactive = mostly below about 5.4%; also: actives read high
# CRFR2-BP antag = antagonists of CRF-BP/CRF-R2 complex, primary screen, cell-based, HEK293, calcium dye fluorescence, uHTS; 350,000 compounds, 0.59% hits; inhibition, % at 11.8 µM; CRF-induced calcium fluorescence;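 active = inhibition of the ligand-induced calcium signal above about 50% at the single tested concentration, limit read from the data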
# CRFBP-R2 agonist = agonists of CRF-BP/CRF-R2 complex, primary screen, cell-based, HEK293, calcium dye fluorescence, uHTS; CRF-binding protein / CRF receptor 2 complex (human); calcium dye fluorescence (FLIPR); percent of saturating CRF peptide response; activation, % at 13.2 µM; 350,000 compounds, 0.46% hits;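 active = activation of at least 50%, plus an integration ratio under a set limit after plate pattern correction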;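 also: plate controls were neutral control wells without compound for no effect and CRF at EC100 for full effect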
# Numbers without * were called inactive; . = no result given. Only some compounds are listed: those with a hit (about 1.5% of all), similar ones and a draw of the others.
SMILES,NTR1 agonist,V-ATPase pH,CRFR2-BP antag,CRFBP-R2 agonist
CCN1CCc2c(sc(NC(=O)c3ccc(S(=O)(=O)N4CCCC4)cc3)c2C(=O)NC)C1,-1,-2,-16,2
CCCC(=O)Nc1sc(C)c(C)c1C#N,0,2,16,-7
Cc1nn(CC(=O)NCCc2ccc(Cl)cc2)c(=O)c2cccn12,1,-2,3,-2
O=c1[nH]c2ccccc2c(O)c1-[n+]1ccccc1,4,4,2,-1
COc1ccc(C)cc1Nc1nnc(C)c(=O)[nH]1,3,0,11,-2
CCOc1cc2c(cc1/C=C/c1noc(C)c1[N+](=O)[O-])OC(C)C2 (stereo unspecified),5,-1,-218,193*
CCOc1cc(C2C(C#N)=C(N)OC3=C2C(=O)CC(C)(C)C3)cc([N+](=O)[O-])c1O (stereo unspecified),3,1,-15,4
O=C(CSc1ccc(-c2ccncc2)nn1)N1CCN(c2ccccc2)CC1,3,7,63*,2
CCN(CC)c1ccc2cc(-c3nc4ccccc4n3C)c(=O)oc2c1,.,-3,-239,248*
COc1ccc(SC[C@H](Cc2ccccc2)N2CC[C@@H](NC(=O)OCc3ccccc3)CCC2=O)cc1,2,0,8,2
COc1ccc(/C=C2\CCC(C3CCCC3)C2=O)cc1OC (stereo unspecified),5,3,53*,1
CCN1Cc2c(/C=C/c3ccccc3)nc3ccc(OC)cc3c2N(c2cccc(Cl)c2)C1,3,-1,-25,21
FC(F)(F)c1cnc(NNC(=S)Nc2ccc(Cl)cc2)c(Cl)c1,4,-2,39,52*
CCO[C@H]1OC(C(N)=O)=C[C@@H](C2CC2)[C@@H]1CCCO,0,.,10,-3
COCCNC(=S)N1CCc2cc(OC)c(OC)cc2C1COc1ccc(F)cc1 (stereo unspecified),1,7,21,0
O=C(/C=C/c1ccccc1O)c1ccco1,10,-3,-32,3
CC[n+]1c(/C=C2\Sc3ccccc3N2C)ccc2cccc(C)c21,.,2,-167,124*
N=c1c(S(=O)(=O)c2ccc(Cl)cc2)cc2c(=O)n3ccccc3nc2n1C1CCCC1,7,-4,-12,9
COC(=O)c1ccccc1-c1c2ccc(=N)cc-2oc2cc(N)ccc12,-5,454*,-92,176*
Cc1c(N=C2C(=O)Nc3ccccc32)c(=O)n(-c2ccccc2)n1C,2,9.3*,-2,0
CCC(C)c1ccc(S(=O)(=O)N2CCN(C(=O)c3ccc(Cl)c(S(=O)(=O)N4CCOCC4)c3)CC2)cc1 (stereo unspecified),.,-2,11,1
CNC(=O)N(O)C1N(/N=C/c2c(F)cccc2Cl)C(=S)SC1(C)C (stereo unspecified),0,2,-10,0
Cc1ccc(NC(=O)CN(C)C(=O)CSc2nccn2C)cc1,1,2,3,1
CCOC(=O)c1cc(=O)cc(C(=O)OCC)o1,0,2,50*,-2
CC(C)N(C(=O)[C@H]1C[C@H](CC(=O)NCc2ccco2)C(=O)N2CCc3c([nH]c4cc(CCC(=O)N(C)C)ccc34)[C@]12C)C(C)C,1,5,60*,-3
SMILES,NTR1 agonist,V-ATPase pH,CRFR2-BP antag,CRFBP-R2 agonist
COC(=O)c1ccc(NC(=O)C2CCCN2C(=O)OCc2ccccc2)cc1 (stereo unspecified),-1,1,0,0
COC(=O)c1sc(-c2ccc(C(C)(C)C)cc2)cc1NC(=O)CSCC(=O)O,0,-3,54*,1
CCCCNC(=O)NS(=O)(=O)c1ccc(C)cc1,-1,-3,-11,0
Cc1cccc(-n2c3nc(=O)[nH]c(=O)c-3cc3cc([N+](=O)[O-])ccc32)c1,.,-1,-56,2
O=c1c2ccccc2ncn1Cc1ccc(Cl)cc1,0,-2,-1,0
Cc1cc(C)c(OCCN(C)Cc2ccccc2)c(Br)c1,6,1,87*,0
CC(=O)Nc1c(-c2ccccc2)c2cc(Br)ccc2[nH]c1=O,2,-1,-15,-1
CC1(C)Cc2c(C#N)c(NCC3CCCO3)nc(-c3ccco3)c2CO1 (stereo unspecified),0,-3,104*,1
CCc1ccccc1NC1=NCC(=O)N1Cc1ccccc1,-5,16*,44,-3
CCOC(=O)N1CCN(C(=O)CSc2nc(=O)n3ccc(C)cc3n2)CC1,0,-1,17,0
O=C1CC(c2ccccc2)CN1S(=O)(=O)c1ccccc1 (stereo unspecified),1,0,65*,-2
CSc1ccc(-c2cc(=O)c3ccccc3o2)cc1,2,0,-36,-2
COc1cccc(CNc2ccc([N+](=O)[O-])cc2C)c1,0,0,58*,-3
CC1(C)CC(=O)C2=C(C1)OC1=C(C(=O)CC(C)(C)C1)C2c1ccc(O)cc1O,39,2,-46,0
CCCCC[C@@H]1C=C(C(=O)O)[C@H](c2cccc(C)c2)N1S(=O)(=O)c1ccc(C)cc1,2,3,60*,-2
O=C1/C(=N\S(=O)(=O)c2cccs2)C([n+]2ccc(CCCc3ccccc3)cc2)=C([O-])c2ccccc21,16,0,-7,-1
Cc1ccccc1CN(C)C(=O)c1ccc2ccccc2n1,0,-2,7,0
O=C1c2ccccc2S(=O)N1c1cccc(F)c1 (stereo unspecified),.,2,3,9
COC(=O)/C=C1/S/C(=N/NC(=O)c2ccccc2OC)NC1=O,1,-2,13,0
O=S(=O)(c1ccc(F)c(F)c1)N1CCN(CCc2ccccc2)CC1,-1,9.6*,7,8
CC1CCCN(S(=O)(=O)c2ccc(NC(=O)C3CC(=O)N(c4ccccc4)C3)cc2)C1 (stereo unspecified),2,14*,-20,1
O=C(CSc1ncc(-c2ccccc2)n1C1CCCC1)N1CCc2ccccc21,4,-3,-124,102*
Cc1ccc(C(=O)N/C(=C\c2cn(C)c3ccccc23)C(=O)NCCCN2CCOCC2)cc1,0,-3,101*,0
COc1ccc(N2CCN(C(=O)COC(=O)CCS(=O)(=O)c3ccc(C)cc3)CC2)cc1,2,15*,12,0
CCOc1cc(S(=O)(=O)N2CCCCCC2)ccc1F,1,1,-1,1
Cn1c(CNC(=O)CNC(=O)Cc2ccc(F)cc2)cc(=O)n(C)c1=O,-1,3,-31,-1
N#C/C(=C\c1ccccc1[N+](=O)[O-])C(=O)NC1CCCCC1,5,1,-161,100*
COC(=O)C1=C(NC(=O)c2cccc(OC)c2)CCS1,2,1,67*,-4
Cc1ccc(S(=O)(=O)N(CC(=O)NCc2ccco2)Cc2ccccc2F)cc1,.,-3,89*,-2
Cn1c(-c2c(N)n(CCc3ccccc3)c3nc4ccccc4nc23)nc2ccccc21,17,-2,-155,51*
